A selection: hits, their analogues and other compounds. The true share with any hit is near 2.1%.
PABP FP inh: PABP poly(A) RNA binding inhibitors, primary screen, biochemical, fluorescence polarization, uHTS; Polyadenylate-binding protein 1 (Homo sapiens), P11940; inhibition, % at 35 µM; actives 1% (n = 290,000); AID 2014, 2009;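 also: calls also rest on retests at 20 µM and on dose response follow-up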
MLLE-PAM2 inh: inhibitors of PABP1 MLLE–PAM2 peptide binding, primary screen, biochemical, fluorescence polarization, FITC-PAM2, GST-MLLE. Polyadenylate-binding protein 1 (Homo sapiens), P11940. inhibition, % at 20 µM. actives 0.36% (n = 360,000). AID 588489, 2011; in the data active = inhibition above about 35%, passing the limit was not always enough;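 also: plate controls were DMSO wells with GST-MLLE for no effect and wells lacking GST-MLLE protein for full effect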
eIF4H FP inh: human eIF4H binding inhibitors, primary screen, translation initiation inhibitor project, biochemical, uHTS, fluorescence polarization | Eukaryotic translation initiation factor 4H (Homo sapiens), Q15056 | eIF4H fluorescence polarization binding assay | inhibition, % at 35 µM | actives 0.94% (n = 290,000) | AID 2012, 2009;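 also: calls also rest on retests at 20 µM and on dose response follow-up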
NRP1-CendR mod: modulators of CendR peptide binding to NRP-1, primary screen, biochemical, fluorescence polarization, uHTS; FAM-RPARPAR peptide binding to NRP-1; inhibition, % at 25 µM; actives 0.85% (n = 360,000); AID 602438, 2012;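 active = inhibition or corrected inhibition above about 18%, plus a signal ratio from 0.5 to 1.5, limit read from the data, passing the limit was not always enough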
The depositor's hits bear a star; ? = inconclusive; nt = no result shown; + = active, no number. Unless noted, no rule for the calls is given here.

SMILES	PABP FP inh	MLLE-PAM2 inh	eIF4H FP inh	NRP1-CendR mod
Cc1ccc(-c2c3c(nc4sc(C(N)=O)c(N)c24)CCCC3)o1	10	7	54	-28
O=S(=O)(NC(=S)NC1CCCCC1)c1cccs1	-5	52*	2	15
CCCCCCSc1ccc([C@H]2N[C@@](CC(C)C)(C(=O)OC)[C@H]3C(=O)N(C)C(=O)[C@@H]23)cc1OC	nt	2	nt	-5
COc1cccc(/C=C/C(=O)OCC(=O)Nc2cc(C(F)(F)F)ccc2Cl)c1	8	10	10	39*
O=C(/C=C/c1ccco1)Nc1ccccc1C(=O)Nc1cccc(C(=O)O)c1	36*	4	?	-64
COc1ccc(C2=NS(=O)(=O)N(C)C(C(=O)N3CCCCC3C)=C2)cc1 (stereo unspecified)	-6	2	6	-1
COc1ccc(NS(=O)(=O)c2cccc(C(=O)NNC(=O)c3cccn3C)c2)cc1	33	-16	74*	3
O=c1c2ccccc2c(C=Nc2ccccc2O)c(O)n1-c1nccs1	88*	-67	116	-98
CCOc1ccc(CC(=O)NNC(=S)NC)cc1Br	-10	-53	-8	5
O=C(OCc1nc2ccccc2s1)c1ccc(Br)o1	70*	-10	7.1*	2
CC1CCCC(N2C(=O)NC(NC(=O)c3ccco3)(C(F)(F)F)C2=O)C1C (stereo unspecified)	-2	-3	-5	28*
O=C(Nc1ccc2c(c1)OCO2)c1c[nH]c(=O)n(-c2ccc(F)cc2)c1=O	7	13	25	20*
Brc1ccc(C2Nc3cccc4cccc(c34)N2)cc1	nt	-5	nt	-10
COc1ccc(NC(=O)COc2ccccc2)cc1NC(=O)c1ccco1	6	9	0	-14
CC(=O)c1ccc(NC(=O)CSc2nnc(C3CC3)n2C2CC2)cc1	nt	-15	nt	13
O=C(Nc1cc(Cl)ccc1-n1cncn1)c1cc(S(=O)(=O)N2CCOCC2)ccc1F	3	-14	1	-1
[O-]/[N+](=C/c1ccc(F)cc1)c1ccc(Cl)cc1	0	42*	-4	5
C/C(=N/N=C(\C)c1ccccc1O)c1ccccc1O	66*	-12	86	-36
COc1cccc(C(=O)Nc2ccccc2C(=O)N2CCCC2)c1	7	6	-5	3
Cc1ccc(S(=O)(=O)CC(=O)Nc2nnc(C(C)(C)C)s2)cc1	22	38*	9	6
O=C1CCCC2=C1C(c1cccs1)Nc1ccc3ncccc3c12 (stereo unspecified)	18	10	-7	-3
O=C(NC(=S)Nc1cccc2c(O)cccc12)c1ccco1	55*	25	66*	13
COCCNc1nc(-c2cc(-c3ccccc3)on2)cc(C(C)C)n1	-6	-9	-2	26*
OCc1c(Cl)nc2ccccn12	60*	-13	-7	7
COc1ccc(C)cc1NC(=O)COC(=O)C1COc2ccccc2O1 (stereo unspecified)	nt	-5	nt	2
SMILES	PABP FP inh	MLLE-PAM2 inh	eIF4H FP inh	NRP1-CendR mod
C[N+](=O)C1C(=O)Nc2ccccc21 (stereo unspecified)	nt	nt	nt	6
CCCCOC(=O)CCn1c(=S)oc2ccccc21	10	-1	1	53*
CC(C)=CC(=O)OCC(=O)Nc1cccc([N+](=O)[O-])c1	11	9	-2	-9
CCOC(=O)CSc1ccc(S(=O)(=O)N2CCCC2)cc1[N+](=O)[O-]	55*	11	+	21
Cc1c(NC(=O)c2c(O)c3ccccc3n(C)c2=O)c(=O)n(-c2ccccc2)n1C	8	3	1	32*
CNC(=S)N/N=C/c1ccc(-c2ccc(Cl)c([N+](=O)[O-])c2)o1	-1	22	-4	2
C/C=C/C=C\C(=O)Nc1cccc(C2=NOC3(C2)C[C@H](C(N)=O)N(C(=O)CC#N)C3)c1 (stereo partly specified)	20	-2	17	-14
CCOc1cc(NC(=S)NCCCN2CCOCC2)c(OCC)cc1NC(=O)c1ccccc1	4	20	-6	-12
CN(CCOc1ccc(Cl)cc1)C(=O)c1cc(-c2ccco2)nc2ccccc12	nt	-5	nt	-26
O=C(COC(=O)c1cnccn1)NC1CCCc2ccccc21 (stereo unspecified)	nt	-3	nt	1
COc1c(O)ccc(C2NC(=O)NC(C)=C2C(=O)Nc2ccccc2C)c1[N+](=O)[O-] (stereo unspecified)	-12	-11	38	11
COc1ccc(Nc2ccc(N3C(=O)CC(C)C3=O)cc2[N+](=O)[O-])cn1 (stereo unspecified)	2.6*	40*	74	-9

Screening results as filed in PubChem.
